What is called AC50 is the concentration giving half of the maximal activity seen.

SMILES strings stand for the structures. Inconclusive results are not listed. Activity calls are given as the source filed them. Rule for the calls: active = hit-call score of the fitted dose curve at least 0.9, where 1 is the maximum; inconclusive = response in the unintended direction; inactive = score below 0.9. Peptide text beside a SMILES is read from it.

For 40 compounds, outcome and AC50 results are on record in PubChem BioAssay (EPA / NIEHS).

Chain of Nuclear receptor subfamily 1 group I member 2 (Homo sapiens) (O75469 whole entry, looked up): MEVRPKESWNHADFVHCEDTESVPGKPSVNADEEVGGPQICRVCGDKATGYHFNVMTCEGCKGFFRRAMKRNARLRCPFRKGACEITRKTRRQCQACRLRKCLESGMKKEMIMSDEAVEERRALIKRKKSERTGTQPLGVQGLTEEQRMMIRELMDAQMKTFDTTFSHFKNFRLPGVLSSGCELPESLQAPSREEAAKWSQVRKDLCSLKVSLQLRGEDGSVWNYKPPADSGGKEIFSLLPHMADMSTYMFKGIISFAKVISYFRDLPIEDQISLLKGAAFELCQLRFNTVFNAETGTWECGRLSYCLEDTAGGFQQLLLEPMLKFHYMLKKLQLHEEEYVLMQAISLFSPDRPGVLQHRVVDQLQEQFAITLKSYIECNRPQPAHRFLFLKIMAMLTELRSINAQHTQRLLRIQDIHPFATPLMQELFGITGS

For the experiment, the target named is Nuclear receptor subfamily 1 group I member 2 (Homo sapiens) (UniProt O75469). Nature of the experiment: ATG_PXR_TRANS: Attagene TRANS-FACTORIAL HepG2 Assay for human Pregnane X Receptor (PXR) (AID 2283008). As for the experimental part:
ATG_TRANS is a cell-based, multiplexed-readout assay that uses HepG2, a human liver cell line, with measurements taken at 24 hours after chemical dosing in a 24-well plate.ATG_PXR_TRANS is one of 30 assay component(s) measured or calculated from the ATG_TRANS assay. It is designed to make measurements of mRNA induction, a form of inducible reporter, as detected with fluorescence intensity signals by Reverse transcription polymerase chain reaction (RT-PCR) and Capillary electrophoresis technology.Data from the assay component ATG_PXR_TRANS was analyzed into 1 assay endpoint. This assay endpoint, ATG_PXR_TRANS, was analyzed in the positive analysis fitting direction relative to DMSO as the negative control and baseline of activity. Using a type of inducible reporter, measures of mRNA for gain-of-signal activity can be used to understand the reporter gene at the transcription factor-level as they relate to the gene NR1I2. Furthermore, this assay endpoint can be referred to as a primary readout, because this assay has produced multiple assay endpoints where this one serves a reporter gene function. To generalize the intended target to other relatable targets, this assay endpoint is annotated to the nuclear receptor intended target family, where the subfamily is non-steroidal.
Human liver HepG2 cells are transiently transfected with multiple reporter transcription units (MRTUs) in 6-well plates using FuGene 6 reagent (Roche; 3 ml FuGene/1 mg DNA). The MRTU constructs are regulated by a cis-regulating element (promoter). […] A major difference between the CIS and TRANS system is that in CIS activities of endogenous TFs are measured, whereas the TRANS assay evaluates changes in activities of exogenous, chimeric NR-Gal4 proteins. […] At the end of 24 hour incubation, total RNA was isolated using TriZol reagent (Invitrogen). The isolated RNA is then reverse-transcribed using oligo(dT) primer and Mo-MLV reverse transcriptase (Invitrogen) with DNAse I (Ambion) treatment for 30 min. The one-tenth of the produced cDNA was amplified by PCR using Taq DNA polymerase (Invitrogen) and two reporter sequence-specific primers. The PCR products were fluorescently labeled by primer extension with 6-arboxyfluorescein (6-FAM) 5'-labeled reporter sequence-specific primer (2 min at 95 C, 20 s at 68 C and 10 min at 72 C) and these products were digested with 5U of HpaI (New England Biolabs) for 2h at 37 C. The fragments were purified using Qiaquick PCR columns (Qiagen), analyzed on an ABI 3130xL genetic analyzer (Applied Biosystems) with peak positions identified by using a set of X-rhodamine (ROX)-labeled MapMarker1000 molecular weight standards (BioVentures). The raw capillary electrophoresis data was processed using Attagraph software (Attagene).
On to `O=C(O)/C=C/c1ccccc1`, for which the result was inactive.
Turning to `C=CCCCCCCCCC=O`, the result was inactive.
The same measure, in the same setting: next, `C=CC(=O)NC(C)(C)C`: “inactive”.
For the compound `Clc1cc(Cl)c(Cl)c(Cl)c1Cl`, the AC50 was 27.6 µM (active).
Still for that read-out and setting: next, `CC1C(C)(C)C2=C(C(=O)CCC2)C1(C)C` (stereo not given): 7.68 µM (active).
On to `COC(=O)c1ccc(C(=O)OC)c(C(=O)OC)c1`, for which the compound was classed as inactive.
Turning to `CCCCCC1=CCCC1=O`, the AC50 is 11.4 µM (active).
As for `CCCCOC(=O)C(C)CC` (stereo not given), the compound was called inactive.
`CCCCC(C=O)CC` (stereo not given): the call was inactive.
As to `COc1cc(C)ccc1O`, the result was inactive.
The same measure, in the same setting: next, `C=CC(=O)OCCCCCCCC(C)C`: “inactive”.
On to `CC1(C)[C@@H]2CC[C@@]1(C)C(=O)C2`, for which the result was inactive.
For the compound `Fc1ccc(Br)cc1`, the outcome was inactive.
Turning to `COC(=O)[C@H](Cc1ccccc1)NC(=O)[C@@H](N)CC(=O)O` (H-Asp-Phe-OMe), the result was inactive.
Turning to `COc1ccc(C(=O)c2ccccc2)c(O)c1`, the AC50 was 27.3 µM (active).
Regarding `C=CCCCCCCCCOC(C)=O`, the compound was classed as inactive.
For the compound `O=C1CCCCC1C1CCCCC1` (stereo not given), the AC50 is 41.2 µM (active).
On to `CC1=CCC(C(C)C)C=C1` (stereo not given), for which the concentration at half-maximal activity (AC50) was 7.16 µM (active).
As for `CCC1COC(=O)O1` (stereo not given), the compound was classed as inactive.
On to `O=C(OCc1ccccc1)c1ccc(O)cc1`, for which the AC50 is 63.2 µM (active).
Take `CC/C=C\CCOC(=O)c1ccccc1O`: the result was inactive.
The same measure, in the same setting: next, `C=C(C)C(=O)OCCOC(=O)C(=C)C`: “inactive”.
Turning to `C=C1C[C@H]2[C@@H]3C=C(C)C4=CC(=O)CC[C@]4(C)[C@H]3CC[C@]2(C)[C@@]1(OC(C)=O)C(C)=O`, the outcome was inactive.
With `CC(CC=O)CC(C)(C)C` (stereo not given), the AC50 was 7.15 µM (active).
On to `CCN1CCCC1=O`, for which the compound was classed as inactive.
For `Cc1cc(C)c(C=O)c(C)c1`, the AC50 is 7.01 µM (active).
For `CCCCCCO`, the compound was called inactive.
The same measure, in the same setting: for `C=C(C)C(=O)OCCCCCCCCCCCC` the value was “inactive”.
In the case of `CCCCC1C(=O)N(c2ccccc2)N(c2ccccc2)C1=O`, the AC50 is 1.01 µM (active).
On the same count and under the same terms, for `CC/C=C\C/C=C\C/C=C\CCCCCCCC(=O)OC` the value was 31.3 µM (active).
Regarding `CCCCCCCCCCCCCc1ccccc1`, the compound was classed as inactive.
For `OCCCc1ccccc1`, the call was inactive.
Regarding `CCc1cccc(C)c1N(C(=O)CS(=O)(=O)O)C(C)COC` (stereo not given), the AC50 was 27.6 µM (active).
In the case of `O=C(Cl)c1c(Cl)c(Cl)c(C(=O)Cl)c(Cl)c1Cl`, the call was inactive.
As to `CN(C)c1ccc2nc3ccc(=[N+](C)C)cc-3sc2c1`, the AC50 is 10.3 µM (active).
As for `CC(=O)OCc1ccccc1`, the compound was classed as inactive.
Consider `CCC(C)c1ccccc1` (stereo not given), for which the compound was classed as inactive.
For `C=CC(=O)OCCCCCCOC(=O)C=C`, the AC50 is 26.5 µM (active).
Same read-out and setting: next, `CC1CCC(C(C)(C)S)C(=O)C1` (stereo not given): 1.89 µM (active).
As for `COC(=O)C=Cc1ccccc1`, the result was inactive.
